The whole screen tested about 75,000 compounds, of which about 15 (0.02%) were called active. Another 3% or so got no clear call; they are omitted. Calls come from the whole dose curve; as a rule, active = well fitted inhibition curve with a large enough effect in the main read-out, with a control signal flat (not every such curve was filed as active); inconclusive = small, poorly fitted or top-dose-only effect, or a change in a side signal; inactive = flat fitted curve, though single readings scatter. Shown is part of a subset that was picked to be rich in actives.
Biological target: Caspase-7 (Homo sapiens) (UniProt P55210)
Sequence (P55210 24-198 limits assumed): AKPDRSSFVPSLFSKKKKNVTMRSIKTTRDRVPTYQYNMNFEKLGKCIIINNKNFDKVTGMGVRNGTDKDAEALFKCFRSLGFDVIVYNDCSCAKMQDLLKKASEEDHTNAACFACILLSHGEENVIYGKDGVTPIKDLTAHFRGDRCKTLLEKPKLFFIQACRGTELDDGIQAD
Sequence (P55210 207-303 limits assumed): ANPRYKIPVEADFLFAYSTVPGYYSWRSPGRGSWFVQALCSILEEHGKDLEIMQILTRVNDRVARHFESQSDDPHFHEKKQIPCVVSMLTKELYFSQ
Assay: qHTS Assay for Allosteric/Competitive Inhibitors of Caspase-7; note: % of control where 0% means no effect
Settings: recombinant caspase-7, Ac-DEVD-AFC fluorescence rate; series mostly up to 57.5 µM
Text: NIH Molecular Libraries Screening Centers Network [MLSCN]
NIH Chemical Genomics Center [NCGC]
PI Name: Dr. James Wells,
Dr. Enrique Perez-Paya, Dr.Janice Williams, Dr. Dennis Wolan, a person
The caspases (Cysteine Aspartyl Protease) comprise a related family of 14 dimeric proteases that are critical mediators of apoptosis (programmed cell death) and inflammation. The caspases represent an important class of drug targets for stroke, ischemia, cancer and inflammatory diseases. […] One goal of this project was to identify compounds that act as allosteric inhibitors via stabilizing the procaspase form of the enzyme. Previous work in Well's laboratory has shown that such allosteric inhibitors can be identified and these act by binding at the dimer interface of enzyme (Hardy, Lam et al., 2004).
The biochemical assay was configured using purified caspase 7 at a high enzyme concentration to promote formation of the homodimers and thus facilitate the identification of allosteric inhibitors. The overall goal was to identify reversible inhibitors with better drug-like properties than the currently available set of aspartyl-containing peptidomimetics that covalently bind the active site. Caspase 7 was assayed using the profluorescent substrate Ac-DEVD-AFC. After initiation of the assay with substrate the plates were rapidly read using an automated robotic system (Kalypsys, Inc.) to maintain consistent timing. A kinetic mode of detection was used where the initial rate was collected (estimated final product formation was ~10%). Compounds were screened as a concentration-titration series that ranged from 57 uM to 0.7 nM. Below is the protocol used for caspase 7.
NCGC Assay Protocol Summary:
Caspase 7 was prepared in buffer (50 mM HEPES pH 7.5, 50 mM KCl, 200 mM NaCl, 10 mM DTT, 0.1% CHAPS) at a concentration of 66.6 nM and 3 uL was dispensed to all wells using black solid Kalypsys 1536-well plates. 20 nL of DMSO containing compounds was added using a pin-tool (Kalypsys Inc.) to columns 5-48. Then 20 nL of DMSO solution from a control plate was added to columns 1-4. Controls were: Column 1, 16 point titration with each concentration in duplicate (1:1 dilutions in DMSO; final starting concentration was 57 uM) of the caspase 7 inhibitor Ac-DEVD-CHO (Alexis Biochemicals); Column 2, a 16 point titration with each concentration in duplicate of the free AFC fluorophore prepared in DMSO (Alexis Biochemicals), final starting was 40 uM; Column 3 neutral (DMSO only) control; Column 4: DMSO alone, to serve as a negative control (no substrate was added). Then 1 uL of 20 uM the substrate Ac-DEVD-AFC (Alexis Biochemicals) prepared in the same buffer was dispensed to all wells except columns 2 and 4 and the plates were immediately transferred (< 1 min) to the Viewlux. The plates were then exposed using 405 nm excitation/520 nm emission filters for 4 sec and read at 20 sec intervals for 3 min. Final enzyme concentration was 50 nM and the final substrate concentration was 5 uM.
Concentration-response curves were fitted to the data calculated from slope of the linear regression of fluorescent intensity versus time (the rate). The concentration-effect curves were then classified based on curve quality (r2), response magnitude and degree of measured activity. […] Inconclusive compounds had appreciable concentration-dependent effects on both the measured rate and the interpolated basal fluorescence intensity at the start of the reaction but where the basal fluorescent intensity was marginal (e.g. < 10-fold). Inconclusive compounds also encompass highly fluorescent compounds (>100-fold increases in fluorescent intensities values relative to controls) where artificial concentration-dependent decreases in the rate occurred at high compound concentrations due to fluorescent interferences.
Keywords: Caspase 7, proteases, profluorescent, MLSMR, MLSCN, NIH Roadmap, qHTS, NCGC

Activity change, negative = inhibition, inactive:
CCOC(=O)c1[nH]c2c(c1C)C(=O)CC(c1ccc(N(C)C)cc1)C2 (stereo not drawn)
Cn1c(=S)c2[nH]c(SCCCc3ccccc3)nc2n(C)c1=O 0.0837% [at 11.5 µM]
CCC1=C(OC(=O)N(CC)CC)N2C(=O)OC(=NCC3CC3)[C@]2(C)[C@H]2C1=CC[C@H]1C(=O)N(CC(=O)OC)C(=O)[C@H]12
BrC1C(Br)C(Br)C(Br)C(Br)C1Br (stereo not drawn)
O=NO
Cc1onc(-c2ccccc2Cl)c1C(=O)NCCn1ccc2ccccc21
CC12CN3CC(C)(CN(C1)C3c1ccc(Cl)cc1Cl)C2=O (stereo not drawn)
Cc1cc(C(=O)COC(=O)c2cccs2)c(C)n1-c1c(C)n(C)n(-c2ccccc2)c1=O
NC(=O)C1CCN(C(=O)c2ccc(C(F)(F)F)cc2)CC1
CC1CCCCN1CCCNC(=O)c1ccc(-n2c(=O)c(=O)[nH]c3ccccc32)cc1 (stereo not drawn)
COc1cc(OC)c(C(=O)Nc2ccc(N(C)C)cc2)cc1OC
C=CCn1c(COc2ccccc2F)nnc1SCC(=O)N1CC(=O)Nc2ccccc21
CCC1Oc2ccc(Cl)cc2N(CC(=O)O)C1=O (stereo not drawn)
Cc1cc(C)cc(N(CC(=O)Nc2c(C)n(C)n(-c3ccccc3)c2=O)S(C)(=O)=O)c1
CC1CCCC(NC(=O)CN2CCN(Cc3ccc(Cl)cc3)C2=O)C1C (stereo not drawn)
CCN(CC)C(=O)CSc1nnc(-c2ccc(S(=O)(=O)NCc3ccccc3Cl)cc2)o1
CC(C)(CSc1nncn1/N=C/c1ccco1)NS(=O)(=O)c1ccc(Cl)cc1
Cc1ccccc1CN1CCN(CC(=O)NCc2ccccn2)C1=O
Cc1ccc(S(=O)(=O)NC(C)C(=O)Nc2ccccc2C(=O)N2CCCC2)cc1 (stereo not drawn)
CCCN1C(=O)C(NS(=O)(=O)c2ccc(N)cc2)(C(F)(F)F)C(C(=O)OC)=C1C (stereo not drawn)
CCOC(=O)N1CCC(O)(c2cc(C)c(C)cc2C)CC1
CCOC(=O)c1[nH]cnc1C(=O)NC1CCCCC1
O=C1NS(=O)(=O)c2ccccc21
O=c1c(O)c(-c2ccc(O)cc2)oc2ccccc12
CC(C)NS(=O)(=O)c1ccc(OCC(=O)Nc2ccc3c(c2)OCCO3)cc1
CCOC(=O)Cc1csc(NC(=O)CN(C)S(=O)(=O)c2ccc3c(c2)CCC(=O)N3)n1
Oc1cc(O)c2c(c1)OC(c1ccc(O)c(O)c1)C(O)C2 (stereo not drawn)
Cn1c2c(c(=O)n(C)c1=O)C(c1ccc(O)cc1)Nc1ccccc1O2 (stereo not drawn)
CN(C)CCc1c[nH]c2ccc(Cn3cncn3)cc12
C[N+](C)(C)CCNC(=O)c1c(O)c2c([nH]c1=O)CCCC2
CS(=O)(=O)c1ccc2nc(NC(=O)C3CCCCC3)sc2c1
COc1ccc(Cn2c(=O)sc3ccccc32)cc1OC
CC1CSc2nnc(CCc3ccccc3)n21 (stereo not drawn)
COc1ccc(NS(=O)(=O)c2ccc(NC(=O)C(C)(C(F)(F)F)C(F)(F)F)cc2)nn1
CCCn1c(SCC(=O)Nc2cccc(C(=O)OCC)c2)nnc1-c1ccoc1C
CCOC(=O)N1CCN(C(=O)CSc2nnc(-c3c[nH]c4ccccc34)n2CCOC)CC1
CCOc1ccc(NS(=O)(=O)c2ccc(OCC(=O)NCCCOC)cc2)cc1
Cc1ccc(S(=O)(=O)C2(S(=O)(=O)c3ccc(C)cc3)CCCC2)cc1
COc1cccc(Cn2c(=O)c(C)nc3cnc(Oc4ccccc4)nc32)c1
COc1ccc2c3c1OC1CC(O)C=C[C@@]31CCN(C)C2 (stereo partly drawn)
CC1O[C@@H](Oc2c(-c3ccc(O)c(O)c3)oc3cc(O)cc(O)c3c2=O)C(O)C(O)C1O (stereo partly drawn)
CCOc1ccc(Cn2c(SCCCCC#N)nc3c2c(=O)n(C)c(=O)n3C)cc1OCC
Fc1ccc(-c2nnc3sc(-c4ccc5c(c4)OCO5)nn23)cc1
COC(=O)c1ccc(N(CC(=O)NC2CCCC2)C(=O)CNC(=O)c2ccco2)cc1
CC(C)C(N)C(=O)OCCOCn1cnc2c(=O)[nH]c(N)nc21 (stereo not drawn)
CC(=O)OC1CCC2(O)CC1(C)CCC1C2CC1(C)C (stereo not drawn)
O=C(Cc1cccs1)N1CCCC(c2nc(-c3ccc(S(=O)(=O)N4CCCC4)cc3)no2)C1 (stereo not drawn)
Cc1ccccc1NC(=O)c1cc(S(=O)(=O)N2CCOCC2)cs1
COc1ccc(C(=O)CSc2nccc(=O)[nH]2)cc1
CC(=O)N1CCC2(CCCN(c3ncccn3)C2)CC1
COC(=O)CC1C(C)(C)C(OC(C)=O)C2CC3=C4CC(=O)OC(c5ccoc5)[C@]4(C)CCC3[C@@]1(C)C2=O (stereo partly drawn)
CN1CCC(CNC(=O)c2ccc(-n3c(=O)c(=O)[nH]c4ccccc43)cc2)CC1
COc1ccccc1N1CCN(C[C@@H]2CN3C(=O)N(C)c4ccccc4C3=N2)CC1
Cn1c(=O)cc(SCC(=O)N2CCN(C(=O)c3ccco3)CC2)c2ccccc21
Cc1ccc(N(CC(O)CN2CCCC2)S(=O)(=O)c2ccccc2)cc1 (stereo not drawn)
Cc1ccccc1Nc1nnc(C)c(=O)[nH]1
CC1(C)C=CC(=O)[C@]2(C)C1CC(=O)[C@]1(C)C2CC[C@@]2(C)C(c3ccoc3)OC(=O)C3OC321 (stereo partly drawn)
CNc1ncnc2ccc(-c3cccc(NS(C)(=O)=O)c3)cc12
Cc1oc(C)c(C(=O)NCCCC(=O)O)c1C(=O)NCCCC(=O)O
CCCOc1ccc2c3c(c(=O)oc2c1OCCC)CCC3
COC(=O)C1=C(N)Oc2cc(C)oc(=O)c2C1c1cccnc1 (stereo not drawn)
C=C[C@](C)(O)CCC1C(=C)CCC2[C@@](C)(CO)CCC[C@@]12C (stereo partly drawn)
CCC(Oc1ccccc1)C(=O)NCc1cccnc1 (stereo not drawn)
CC(C)(O)CCC(O)[C@@](C)(O)C1CC[C@]2(O)C3=CC(=O)C4CC(O)C(O)C[C@]4(C)C3CC[C@]12C (stereo partly drawn)
CN(CCOc1ccc(CC2SC(=O)NC2=O)cc1)c1ccccn1 (stereo not drawn)
O=C(c1cccnc1NCc1ccccc1)N1CCOCC1
O=C(c1cccs1)N1CCN(Cc2ccc3c(c2)OCO3)CC1
Cc1csc(-c2nc3ccccc3n2C)n1
CN(C)/C=N/c1cc(=O)n(C)c(=O)n1CC1CC1
O=C(COc1ncnc2ccccc12)NC(=O)NCc1ccccc1
O=C(C1=C(O)C(=O)N(Cc2ccccc2)C1c1cccnc1)c1ccco1 (stereo not drawn)
CCOC(=O)Cn1c(=O)oc2cc(S(=O)(=O)N(C)Cc3ccco3)ccc21
COc1cccc(OCC(O)CN2CCN(CCO)CC2)c1 (stereo not drawn)
CCC(CC)C(=O)Nc1cc(C(=O)OC)cc(C(=O)OC)c1
O=C1CCCC(O)=C1C=NCCc1ccccc1
Clc1ccc(C=NC23CN4CN(CN(C4)C2)C3)cc1
COC(=O)[C@@H]1C[C@@]2(O)[C@H](O)[C@H](O)[C@H](O)C[C@H]2N1CC1CCCCC1
Cc1cccc(-n2c(O)c(C=Nc3ccccc3N)c(=O)[nH]c2=O)c1
CC(=O)OCC(=O)C1CCC2C3CCC4=CC(=O)CC[C@@]4(C)C3CC[C@]12C (stereo partly drawn)
CC1(C)OC2CC3C4CCC5=CC(=O)CCC5(C)C4(F)C(O)CC3(C)[C@]2(C(=O)CCl)O1 (stereo partly drawn)
Cc1noc(C)c1CSc1nc2cc(S(=O)(=O)N3CCOCC3)ccc2o1
c1ccc2cc3[nH]c(CN4CCCCC4)nc3cc2c1
COC1[C@H](OC(N)=O)C(O)[C@H](Oc2ccc3c(O)c(NC(=O)c4ccc(O)c(CC=C(C)C)c4)c(=O)oc3c2C)OC1(C)C (stereo partly drawn)
Cn1cccc1Cc1nnc(SCC(=O)NCc2ccc3c(c2)OCO3)n1CCc1ccccc1
COc1ccc(CCN=C2SCC(=O)N2C)cc1OC
C=CC(=O)c1ccc2ccccc2c1
CC(=O)Oc1c2c(c3c(c1CC=C(C)C)O[C@@]14C(=CC5CC1C(C)(C)OC4(C/C=C(\C)C(=O)O)C5=O)C3=O)OC(C)(CCC=C(C)C)C=C2 (stereo partly drawn)
Nc1ncnc2c1ncn2C1CC(O)C(CO)O1 (stereo not drawn)
CCC1=C(OC(=O)N(CC)CC)N2C(=O)OC(=NCCc3c[nH]c4ccccc34)[C@]2(C)[C@H]2C1=CC[C@H]1C(=O)N(CC)C(=O)[C@H]12
O=C(OCc1nnc(-c2ccccc2)o1)c1ccc2c(c1)C(=O)N(CCc1ccccc1)C2=O
CC(C)(C)c1ccc(NC(=O)NCc2ccco2)cc1
CC(C)CN1CCc2nc(-c3ccccc3)c3c(c2C1)COC(C)C3 (stereo not drawn) -0.41% [at 11.5 µM]
COc1ccc(C2C(C(=O)N3CCN(c4ccc(OC)cc4)CC3)c3ccccc3C(=O)N2C)cc1 (stereo not drawn)
CC(C)[C@H]1CC[C@@H](C)C[C@H]1O
CCC(C)(C)n1nnnc1C(c1cccs1)N1CCN(Cc2ccccc2)CC1 (stereo not drawn)
COC(=O)[C@@H]1C[C@@]2(O)[C@H](O)[C@H](O)[C@H](O)C[C@H]2N1Cc1ccc(C(C)(C)C)cc1
CCCCCNC(=O)Cc1ccc(OC)cc1
Cc1c(S(=O)(=O)O)oc2c1C(=O)C(=O)c1c-2ccc2c1CCCC2(C)C
CCOC(=O)c1c(-n2cnnn2)sc(C)c1C
N#CCC(=O)NC(=O)NCC1CC1
COc1c(C(C)C)oc2cc3oc(=O)ccc3cc12
CCOc1cc(S(=O)(=O)NC2CC(C)(C)NC(C)(C)C2)ccc1F
CC(C)=CCC/C(C)=C/CC/C(C)=C/CC/C(C)=C/CO
